PubChem BioAssay (EPA / NIEHS)
Calls of active or inactive are those of the source. Rule for the calls: active = hit-call score of the fitted dose curve at least 0.9, where 1 is the maximum; inactive = score below 0.9.

Key:
Settings in all cases: mRNA level, 48 h; actives raise or lower the signal
CYP3A5 (gene 1577) = experiment: LTEA_HepaRG_CYP3A5: Life Technologies and Expression Analysis (LTEA) Assay for CYP3A5 using HepaRG (AID 2283493)
Outline: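 Readout was CYP3A5 mRNA by qRT-PCR. HepaRG cultures were exposed for 48 h in serum-free induction medium to chemicals at up to 100 uM, and responses were fitted in both directions relative to DMSO vehicle.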

[1] = read-out: Fatty Acid-Binding Protein 1 (FABP1), FABP1 (gene 2168); experiment: LTEA_HepaRG_FABP1: Life Technologies and Expression Analysis (LTEA) Assay for Fatty Acid-Binding Protein 1 (FABP1) using HepaRG (AID 2283494)
Outline: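 Values reflect bidirectional concentration-response fitting of FABP1 mRNA change against 0.5% DMSO controls. Human HepaRG cultures received eight half-log doses (top 100 uM) for 48 h; expression quantified by TaqMan qRT-PCR with housekeeping-gene normalization.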

[2] = read-out: Cytochrome P450 4A22 (Homo sapiens) (UniProt Q5TCH4); experiment: LTEA_HepaRG_CYP4A22: Life Technologies and Expression Analysis (LTEA) Assay for Cytochrome P450 4A22 (CYP4A22) using HepaRG (AID 2283495)
Outline: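 Gene expression measured by qRT-PCR against three housekeeping genes (ACTB, GAPDH, POLR2A), with gain or loss fitted relative to 0.5% DMSO vehicle. HepaRG cultures received 48 h chemical treatment, top concentration 100 uM, half-log steps, duplicate wells.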

[3] = read-out: Cytochrome P450 7A1 (Homo sapiens) (UniProt P22680); experiment: LTEA_HepaRG_CYP7A1: Life Technologies and Expression Analysis (LTEA) Assay for Cytochrome P450 7A1 (CYP7A1) using HepaRG (AID 2283496)
Outline: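 Using 0.5% DMSO as vehicle and baseline, chemicals were tested in duplicate over an 8-point range from 100 uM on HepaRG cells for 48 h; qRT-PCR signals were normalised to ACTB, GAPDH and POLR2A.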

[4] = read-out: Glutathione S-Transferase (GSTA2), GSTA2 (gene 2939); experiment: LTEA_HepaRG_GSTA2: Life Technologies and Expression Analysis (LTEA) Assay for Glutathione S-Transferase (GSTA2) using HepaRG (AID 2283497)
Outline: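 Oxidative-stress marker GSTA2 is quantified by TaqMan qRT-PCR in HepaRG cultures treated 48 h across an eight-point range to 100 uM. Expression is normalized to endogenous controls and compared with 0.5% DMSO vehicle.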

[5] = read-out: Glutamate-cysteine ligase catalytic (GCLC), GCLC (gene 2729); experiment: LTEA_HepaRG_GCLC: Life Technologies and Expression Analysis (LTEA) Assay for Glutamate-cysteine ligase catalytic (GCLC) using HepaRG (AID 2283498)
Outline: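 Oxidative-stress marker GCLC is measured as mRNA change in human HepaRG liver cells after 48 h chemical treatment in 0.5% DMSO, eight concentrations from 100 uM. Activity is fitted bidirectionally against vehicle.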

[6] = read-out: growth arrest and DNA damage 45 (GADD45G), GADD45G (gene 10912); experiment: LTEA_HepaRG_GADD45G: Life Technologies and Expression Analysis (LTEA) Assay for growth arrest and DNA damage 45 (GADD45G) using HepaRG (AID 2283499)
Outline: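 GADD45G transcript level by qRT-PCR (housekeeping-normalized: ACTB, GAPDH, POLR2A) after 48 h chemical treatment of a single HepaRG lot in serum-free induction medium; eight-point half-log series up to 100 uM in 0.5% DMSO, duplicates, up- or down-regulation scored.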

[7] = read-out: Glutathione S-transferase M3 (GSTM3), GSTM3 (gene 2947); experiment: LTEA_HepaRG_GSTM3: Life Technologies and Expression Analysis (LTEA) Assay for Glutathione S-transferase M3 (GSTM3) using HepaRG (AID 2283501)
Outline: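 GSTM3 transcript levels came from Fluidigm TaqMan qRT-PCR normalized to three housekeeping genes, fitted in both directions against DMSO. HepaRG cultures received chemicals for 48 h in serum-free induction medium (0.5% DMSO), 8 half-log concentrations up to 100 uM, duplicate.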

[8] = read-out: Heat shock 70 kDa protein 1 (HSPA1A), gene 3303; experiment: LTEA_HepaRG_HSPA1A: Life Technologies and Expression Analysis (LTEA) Assay for Heat shock 70 kDa protein 1 (HSPA1A) using HepaRG (AID 2283502)
Outline: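 An oxidative-stress marker readout: HepaRG cells treated 48 h in duplicate with an eight-point series (highest 100 uM) had HSPA1A mRNA quantified by TaqMan qRT-PCR. Activity was fitted in both directions using 0.5% DMSO as baseline.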

[9] = read-out: Glutamate-cysteine ligase regulatory (GCLM), GCLM (gene 2730); experiment: LTEA_HepaRG_GCLM: Life Technologies and Expression Analysis (LTEA) Assay for Glutamate-cysteine ligase regulatory (GCLM) using HepaRG (AID 2283500)
Outline: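 In this multiplexed HepaRG gene-expression assay, GCLM mRNA change after 48 h treatment (8 concentrations, max 100 uM) was scored against DMSO by bidirectional curve fitting.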

Measured: AC50

CC(C)(O)c1coc(S(=O)(=O)NC(=O)Nc2c3c(cc4c2CCC4)CCC3)c1
active: [3] 18.3 µM
not listed: [9]
inactive: all other assays above

CC(C)=CCCC(C)CCO (centres undefined)
not listed: [9]
inactive: all other assays above

CC1=CC(=O)CC(C)(C)C1
not listed: [9]
inactive: all other assays above

CCC(C)(C)C(=O)O[C@H]1C[C@@H](C)C=C2C=C[C@H](C)[C@H](CC[C@@H]3C[C@@H](O)CC(=O)O3)[C@H]21
active: [1] 5.7 µM
not listed: CYP3A5 (gene 1577) | [2] | [3]
inactive: all other assays above

CC[C@H]1OC(=O)[C@H](C)[C@@H](O[C@H]2C[C@@](C)(OC)[C@@H](O)[C@H](C)O2)[C@H](C)[C@@H](O[C@@H]2O[C@H](C)C[C@H](N(C)C)[C@H]2O)[C@](C)(O)C[C@@H](C)C(=O)[C@H](C)[C@@H](O)[C@]1(C)O
not listed: [6]
inactive: all other assays above

CC(O)CN(CCN(CC(C)O)CC(C)O)CC(C)O (centres undefined)
active: CYP3A5 (gene 1577) 12.4 µM | [4] 12.5 µM
not listed: [9]
inactive: all other assays above

COc1ccc(-n2nc(C(F)F)cc2-c2ccc(S(C)=O)cc2)cc1 (centres undefined)
active: [2] 15.6 µM | [8] 43.5 µM
not listed: [9]
inactive: all other assays above

Cc1ccc(O)cc1
inactive: [1] | [4] | [5] | [6] | [7] | [8]

CC(C)CC(C)(O)C#CC(C)(O)CC(C)C (centres undefined)
not listed: [2] | [3] | [9]
inactive: all other assays above

CN(C)c1ccc(Cc2ccc(N(C)C)cc2)cc1
active: [2] 50 µM | [6] 50 µM
not listed: [9]
inactive: all other assays above

CC(C)=CCC/C(C)=C\CO
inactive: [1] | [4] | [5] | [7] | [8]

CCc1cc(SCc2sc(-c3ccc(C(F)(F)F)cc3)nc2CN2CCN(c3ccc(OC)cc3)CC2)ccc1OCC(=O)O
active: CYP3A5 (gene 1577) 10.9 µM | [1] 76.8 µM | [2] 8.62 µM | [3] 7.1 µM | [4] 77 µM | [5] 94.1 µM | [6] 91.2 µM | [8] 89.4 µM
inactive: [7]

On1ccccc1=S
not listed: [2] | [3]
inactive: all other assays above

O=C(OC[C@H]1O[C@@H](OC(=O)c2cc(O)c(O)c(OC(=O)c3cc(O)c(O)c(O)c3)c2)[C@H](OC(=O)c2cc(O)c(O)c(OC(=O)c3cc(O)c(O)c(O)c3)c2)[C@@H](OC(=O)c2cc(O)c(O)c(OC(=O)c3cc(O)c(O)c(O)c3)c2)[C@@H]1OC(=O)c1cc(O)c(O)c(OC(=O)c2cc(O)c(O)c(O)c2)c1)c1cc(O)c(O)c(OC(=O)c2cc(O)c(O)c(O)c2)c1
active: CYP3A5 (gene 1577) 4.94 µM | [1] 7.91 µM | [2] 12.4 µM | [3] 9.29 µM | [6] 25.6 µM | [9] 15.2 µM
inactive: [5] | [7] | [8]

COc1cccc(-c2ccc(/C=C\CN3CCCCCC3)cc2Cl)c1
inactive: [5]
active: CYP3A5 (gene 1577) 8.98 µM | [1] 84.1 µM | [2] 84.4 µM | [3] 69.2 µM | [4] 71 µM | [6] 45.2 µM | [7] 79.1 µM | [8] 67.9 µM

CCOC(=O)c1ccc(C2CCC(NC[C@H](O)COc3ccc(O)c(NS(C)(=O)=O)c3)CC2)cc1 (some centres undefined)
not listed: [9]
inactive: all other assays above

O=c1[nH]c2ccc(S(=O)CCN3CCC(Cc4ccc(F)cc4)CC3)cc2o1 (centres undefined)
active: [1] 80.3 µM | [2] 80 µM | [3] 72.5 µM | [4] 87.5 µM | [6] 71.6 µM | [8] 50 µM
inactive: CYP3A5 (gene 1577) | [5] | [7]

CC(C)=CCC/C(C)=C/CO
inactive: [1] | [4] | [5] | [7]

O=C(O)c1cc(N=Nc2ccc(S(=O)(=O)Nc3ccccn3)cc2)ccc1O
not listed: [7] | [9]
inactive: all other assays above

CCCN(C1CCN(C(=O)C2CCNCC2)CC1)[C@@H]1CCc2ccc(OC)cc2C1
inactive: [6]
active: CYP3A5 (gene 1577) 80.3 µM | [1] 83.5 µM | [2] 88.2 µM | [3] 77.3 µM | [4] 81 µM | [5] 50 µM | [7] 50 µM | [8] 79.6 µM

CC[C@H](C)C(=O)O[C@H]1C[C@@H](C)C=C2C=C[C@H](C)[C@H](CC[C@@H]3C[C@@H](O)CC(=O)O3)[C@H]21
active: [1] 13.2 µM
not listed: CYP3A5 (gene 1577)
inactive: all other assays above

NC(=O)NO
inactive: [1] | [4] | [5] | [6] | [7] | [8]

O=C(CCCCCCCCc1cccnc1)N1CCC(C=C(c2ccccc2)c2ccccc2)CC1
active: [1] 26.9 µM | [2] 22.7 µM | [3] 27.1 µM | [4] 28.7 µM | [5] 12.5 µM | [6] 22.8 µM | [8] 81 µM
inactive: CYP3A5 (gene 1577) | [7]

O=P(OC(CCl)CCl)(OC(CCl)CCl)OC(CCl)CCl
active: [1] 72.9 µM | [2] 79 µM | [3] 76.9 µM | [4] 75.6 µM | [5] 89.5 µM | [6] 94.3 µM
inactive: CYP3A5 (gene 1577) | [7] | [8]

CCCCC(CC)COC(=O)c1ccc(C(=O)OCC(CC)CCCC)cc1 (centres undefined)
not listed: [9]
inactive: all other assays above
